# Reference: paper PMC4336329 (PLoS ONE, 2015)
# In all, about 310,000 compounds went through this assay and about 14,000 (4.5%) showed an effect of 50% or more. The effect is printed as a negative number. The full list was thinned out, with strong results kept by preference.
# Biological target: human ether-à-go-go-related gene (hERG) potassium channel (human, UniProt Q12809)
# Test: primary screen, population patch clamp on CHO cells stably expressing hERG; higher = less effect of the substance
# 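Further: peak tail current of the secondary pulse compared with the same well before compound.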
# Sequence of human ether-à-go-go-related gene (hERG) potassium channel (Q12809 whole entry, looked up): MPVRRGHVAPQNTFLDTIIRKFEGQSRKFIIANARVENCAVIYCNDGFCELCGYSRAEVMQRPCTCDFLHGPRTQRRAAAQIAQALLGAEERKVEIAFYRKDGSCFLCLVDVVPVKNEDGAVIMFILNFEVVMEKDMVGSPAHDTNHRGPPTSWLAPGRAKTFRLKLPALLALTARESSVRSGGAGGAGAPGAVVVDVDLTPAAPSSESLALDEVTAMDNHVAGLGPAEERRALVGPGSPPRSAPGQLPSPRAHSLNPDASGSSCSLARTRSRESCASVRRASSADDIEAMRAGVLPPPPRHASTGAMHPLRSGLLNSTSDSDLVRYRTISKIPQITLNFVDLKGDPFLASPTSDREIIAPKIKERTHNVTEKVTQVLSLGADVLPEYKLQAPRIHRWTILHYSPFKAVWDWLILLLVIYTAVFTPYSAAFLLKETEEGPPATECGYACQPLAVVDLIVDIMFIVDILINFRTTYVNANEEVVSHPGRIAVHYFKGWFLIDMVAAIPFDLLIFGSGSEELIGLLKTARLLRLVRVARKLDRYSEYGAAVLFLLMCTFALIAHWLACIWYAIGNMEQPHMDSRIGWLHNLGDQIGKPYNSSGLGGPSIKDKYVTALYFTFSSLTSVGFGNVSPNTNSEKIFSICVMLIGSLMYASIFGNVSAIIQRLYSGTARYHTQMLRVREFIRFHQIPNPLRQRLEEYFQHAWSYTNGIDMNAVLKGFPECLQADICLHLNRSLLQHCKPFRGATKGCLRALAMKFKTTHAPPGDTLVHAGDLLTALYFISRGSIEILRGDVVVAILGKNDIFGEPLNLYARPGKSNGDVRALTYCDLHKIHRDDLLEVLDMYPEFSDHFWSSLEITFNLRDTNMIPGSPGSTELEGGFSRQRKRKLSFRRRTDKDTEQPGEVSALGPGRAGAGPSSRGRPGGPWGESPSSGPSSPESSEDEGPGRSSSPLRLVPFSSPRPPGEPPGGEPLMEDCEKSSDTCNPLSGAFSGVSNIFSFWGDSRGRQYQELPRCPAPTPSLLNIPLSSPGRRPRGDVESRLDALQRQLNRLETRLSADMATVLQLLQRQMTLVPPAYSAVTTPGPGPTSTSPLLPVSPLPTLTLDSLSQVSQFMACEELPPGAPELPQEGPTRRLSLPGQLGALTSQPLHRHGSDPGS
row,Compound,"hERG current change (%, negative = inhibition) at 10uM"
1,CCn1c(CNC(=O)c2ccco2)nnc1SCC(=O)Nc1ccc(Br)cc1F,-54.8%
2,O=C(CSc1nnc(Cc2cc(=O)[nH]c(=O)[nH]2)n1-c1ccc(Cl)cc1)NC1CCCC1,10.7%
3,CC1CC(C)CN(C(=S)Nc2ccc(SC(F)F)cc2)C1 (centres unmarked),-51.8%
4,Cc1ccccc1Cn1cc(S(=O)(=O)c2ccc(C(C)C)cc2)c(=O)c2cc3c(cc21)OCO3,-20.2%
5,O=C(CSCc1ccccc1)N=Nc1c(O)[nH]c2ccccc12,-19.1%
6,O=c1[nH]c(SCc2cccc(Cl)c2)nc2[nH]ncc12,12.6%
7,O=CNC1CCCc2c1[nH]c1ccc(Cl)cc21 (centres unmarked),-9.15%
8,CC1CN(C(=O)N2CCCCC2)CCN1C(=O)N1CCCCC1 (centres unmarked),16.9%
9,COc1ccccc1N1CCN(CCN2C(=O)C3CCCCN3C2=O)CC1 (centres unmarked),4.39%
10,CCC(C)c1ccc(NC(=O)C/C(C)=N/NC(=O)c2cnccn2)cc1 (centres unmarked),-17.2%
11,CC(=O)N1CCN(CC(=O)Nc2ccc(C)c(F)c2)CC1.Cl,0.314%
12,COc1ccc(/C(C)=N/NC(=O)c2nnn(-c3nonc3N)c2-c2ccccc2)cc1,19.8%
13,COc1cccc(CNS(=O)(=O)c2cc(-c3cc(C)no3)ccc2C(C)C)c1,-7.33%
14,CCOC(=O)C1(Cc2ccc(O)cc2)NC(c2ccccc2F)C2C(=O)N(C)C(=O)C21 (centres unmarked),-2.04%
15,Cc1cc(C)n(-c2nnc(C)n2NC(=O)c2cccc(Cl)c2)n1,11.1%
16,Cn1c(SCc2nc(-c3ccccc3)no2)nnc1-c1cccs1,-2.11%
17,CCOC(=O)C1(CCOc2ccccc2)CCN(Cc2cccc3nonc23)CC1,-28.6%
18,Nc1c(CO)nnn1-c1ccccc1,4.7%
19,CCOCc1[nH]c(=S)[nH]c(=O)c1Cc1ccc(OCC)cc1,9.49%
20,CCOc1ccc(CCNC(=O)c2cccnc2N2CCCC2)cc1OCC,13.2%
21,Cc1ccc(N(Cc2ccccc2)C(=O)c2ccc(C)c(S(=O)(=O)N3CCOCC3)c2)cc1,-18%
22,CCC(c1nnnn1C1CCCCC1)N1CCN(C(=O)c2ccco2)CC1.Cl (centres unmarked),-11.4%

row,Compound,"hERG current change (%, negative = inhibition) at 10uM"
1,CSCC[C@H](NC(=O)[C@@H]1CSC2c3ccccc3C(=O)N21)C(=O)N1CCC[C@H]1CO (some centres unmarked),1.52%
2,CCOC(=O)C1(Cc2ccccc2)CCN(Cc2cc(=O)c3ccccc3[nH]2)CC1,13.5%
3,C=CCNC(=O)C1CCN(c2cc(C)nc(-c3ccccc3)n2)CC1,-58.2%
4,O=C(c1ccc(-c2ccccc2)c(F)c1)C1CCCN(CCCn2cccn2)C1 (centres unmarked),-69.6%
5,Cc1ccccc1NC(=O)NC1CCCCCCC1,8.64%
6,C/C(=C\c1ccc2c(c1)OCO2)C1Nc2cccc3cccc(c23)N1,16.8%
7,CC(Cc1ccccc1)NC(=O)/C=C/c1ccc(Cl)cc1 (centres unmarked),-11.7%
8,O=C(NCc1ccccn1)c1ccccc1OCc1ccc(F)cc1,-56.9%
9,CC(Nc1nc(N2CCCC2)nc2ccccc12)c1ccccc1 (centres unmarked),-79.2%
10,CCc1nn(CCCC(=O)Nc2ccc(C)c(C)c2)c(=O)c2cc3occc3n12,4.15%
11,O=C(CN1CCN(CC(=O)Nc2cccc(F)c2)CC1)Nc1ccc(-c2ccccc2)cc1,-28.6%
12,O=C(Nc1cccc2ccccc12)/C(=C\c1cccc([N+](=O)[O-])c1)NC(=O)c1cccs1,-70.1%
13,COC(=O)C(C)Oc1ccc2c(c1)O/C(=C\c1cccc(Br)c1)C2=O (centres unmarked),-46.9%
14,c1ccc2c(c1)Oc1ccccc1S2,14.7%
15,COc1ccc(F)cc1S(=O)(=O)Nc1ccc2c(c1)OCO2,6.15%
16,CCn1c(SCc2ccc(OC)cc2)nnc1-c1ccncc1,-18.9%
17,Cc1occc1-c1nnc(SCC(=O)Nc2ccc(F)cc2)n1Cc1ccccc1,-49.4%
18,CC1C(=O)CC(c2ccc([N+](=O)[O-])cc2)NC1c1ccc([N+](=O)[O-])cc1.Cl (centres unmarked),-69.7%
19,O=C(c1ccc(COc2ccc(Cl)cc2)o1)N1CCN(Cc2ccc3c(c2)OCO3)CC1,-12.7%
20,Br.COC(=O)COc1ccc(C(=O)Cn2c(NCCCO)nc3ccccc32)cc1,-2.45%
21,CCOC(=O)c1ccc(NC(=S)N(CCCN(CC)CC)Cc2ccco2)cc1,-76.7%
22,COc1cccc2sc(N(CCCN(C)C)C(=O)c3ccc(S(=O)(=O)N4CCCc5ccccc54)cc3)nc12.Cl,-68.3%
